Results: PubChem BioAssay (NCATS)
Records with an inconclusive call do not appear. Where a call stands in place of a potency, no number is given. Activity calls are given as the source filed them. Calls follow the shape of the dose curve; as a rule, active = well fitted curve in the direction sought with a large enough effect; inconclusive = small, poorly fitted or top-dose-only effect, or another doubt; inactive = no such curve, though single readings can be large; an effect the other way counts as inactive or inconclusive.

Experiments:
[1] = biological target: Glutathione peroxidase 1 (Homo sapiens) (UniProt P07203); assay: Primary qHTS Assay for Inhibitors of Recombinant Selenoprotein Glutathione Peroxidase 1 (GPX1) (AID 1845191); also: nearly all actives have a fitted effect of over 65% in size
In short: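 GR-coupled readout: NADPH consumption tracked by fluorescence, ex 340/em 450 nm, at t=0 and after 15 min at RT. Final mix 10 nM GPX1, 1 mM GSH, 0.5 mM CHP, 0.5 mM NADPH, 100 nM GR, 0.01% BSA, following 30 min enzyme–compound preincubation.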

[2] = biological target: Phospholipid hydroperoxide glutathione peroxidase GPX4 (Homo sapiens) (UniProt P36969); assay: Primary qHTS Assay for Inhibitors of Recombinant Selenoprotein Glutathione Peroxidase 4 (GPX4) (AID 1845192); also: nearly all actives have a fitted effect of over 65% in size; also: potency is read from the fitted curve at half-maximal effect
In short: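 Steps: GPX4 plus compound, 30 min RT; add GR/GSH/NADPH master mix; start with cumene hydroperoxide; read 340/450 nm fluorescence at 0 and 15 min. Finals were 200 nM GPX4, 1 mM GSH, 0.5 mM CHP, 0.5 mM NADPH, 100 nM GR.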

[3] = biological target: Luciferin 4-monooxygenase (Photinus pyralis) (UniProt P08659); assay: Primary firefly luciferase (FLuc) qHTS assay for identification of artifact compounds. (AID 1845220); conditions: outcome: dose series up to 54.1 µM; also: nearly all actives have a fitted effect of over 60% in size
In short: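 D-luciferin and ATP (10 uM each, final) in Tris acetate buffer pH 7.6 were incubated with compounds for 15 min at room temperature. The reaction was started with 10 nM Photinus pyralis luciferase and luminescence read after 5 min. Percent inhibition was fitted to a 4-parameter Hill equation.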

[4] = Primary fluorescence-based thiol-reactive (MSTI) qHTS assay for identification of artifact compounds. (AID 1845221);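 also: series mostly up to about 54 µM; thiol-reactive compounds lower the probe fluorescence signal; nearly all actives have a fitted effect of over 65% in size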
In short: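 Thiol-reactive compounds detected by quenching of 4 uM MSTI fluorescence (525/598 nm) after 1 h room-temperature dark incubation in PBS pH 7.4, 2% DMSO. qHTS titration; percent inhibition Hill-fitted against Acetyl-MSTI/MSTI controls.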

[5] = tested on: Nanoluciferase (engineered Oplophorus gracilirostris luciferase); assay: Primary Nanoluciferase (NLuc) qHTS assay for identification of artifact compounds. (AID 1845222); also: series mostly up to about 54 µM
In short: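 Diluted conditioned medium from NLuc-expressing S16 cells treated with compounds for 15 min at room temperature, then Nano-Glo substrate added; luminescence read after 5 min. Percent inhibition versus no-enzyme and DMSO controls fitted to 4-parameter Hill equation.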

[6] = Primary redox qHTS assay for identification of artifact compounds. (AID 1845223)
In short: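 Redox-cycling detection via DTT (250 uM final) oxidation coupled to Amplex Red (25 uM)/HRP (250 mU/mL) in HBSS. 15 min preincubation plus 30 min after DTT, room temperature. Ex/Em 525/598 nm; 4-parameter Hill fit against DMSO and 10 uM DA3003.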

Phospholipid hydroperoxide glutathione peroxidase GPX4 (Homo sapiens), sequence (P36969 whole entry, looked up): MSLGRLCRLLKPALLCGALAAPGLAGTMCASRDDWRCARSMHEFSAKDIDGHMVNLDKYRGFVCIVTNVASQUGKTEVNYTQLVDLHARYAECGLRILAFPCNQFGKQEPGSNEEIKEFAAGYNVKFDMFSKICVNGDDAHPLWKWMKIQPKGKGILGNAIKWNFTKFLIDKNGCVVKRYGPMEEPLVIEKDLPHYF
Glutathione peroxidase 1 (Homo sapiens), sequence (P07203 whole entry, looked up): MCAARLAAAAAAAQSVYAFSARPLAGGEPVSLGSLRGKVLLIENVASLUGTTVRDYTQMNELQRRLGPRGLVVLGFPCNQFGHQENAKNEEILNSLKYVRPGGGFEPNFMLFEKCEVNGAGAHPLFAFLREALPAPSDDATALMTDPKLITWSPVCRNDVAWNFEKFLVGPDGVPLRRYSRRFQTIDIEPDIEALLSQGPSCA

In the case of `CCC1Nc2cc(Cl)c(S(N)(=O)=O)cc2S(=O)(=O)N1` (configuration not stated), the Potency [1] is reported as “inactive” and the Potency [2] is reported as “inactive”.

With `COc1ccc(C(=O)c2ccccc2O)c(O)c1` the Potency [1] was “inactive” and the Potency [2] was “inactive”.

In the case of `CC(=O)O[C@H]1C[C@@H]2CC[C@@H]3[C@H](CC[C@@]4(C)[C@H]3C[C@H]([N+]3(C)CCCCC3)[C@@H]4OC(C)=O)[C@@]2(C)C[C@@H]1N1CCCCC1`, the Potency [1] is reported as “inactive” and the Potency [2] is reported as “inactive”.

In the case of `O=c1[nH]c(=O)n([C@H]2C[C@H](O)[C@@H](CO)O2)cc1F`, the Potency [1] is reported as “inactive” and the Potency [2] is reported as “inactive”.

With `CN1CCC[C@@H]1CCO[C@](C)(c1ccccc1)c1ccc(Cl)cc1` the Potency [2] was “inactive”.

With `CC1CCc2c(N3CCC(O)CC3)c(F)cc3c(=O)c(C(=O)O)cn1c23` (configuration not stated) the Potency [1] was “inactive” and the Potency [2] was “inactive”.

In the case of `CN1CCN(C2=Nc3ccccc3Sc3ccc(Cl)cc32)CC1`, the Potency [2] is reported as “inactive”.

For `Oc1c(Cl)cc(Cl)c(Cl)c1Cc1c(O)c(Cl)cc(Cl)c1Cl`, the Potency [2] was 25.5 µM (active).

In the case of `CC(=C(CCOC(=O)C(C)C)SSC(CCOC(=O)C(C)C)=C(C)N(C=O)Cc1cnc(C)nc1N)N(C=O)Cc1cnc(C)nc1N`, the Potency [2] is reported as “inactive”.

With `CCCCc1cc2ccccc2c(OCCN(C)C)n1` the Potency [2] was “inactive”.

For `NCCNC(=O)c1ccc(Cl)cn1`, the Potency [2] was “inactive”.

In the case of `CCOc1ccccc1OCCN[C@H](C)Cc1ccc(OC)c(S(N)(=O)=O)c1`, the Potency [1] is reported as “inactive” and the Potency [2] is reported as “inactive”.

With `C=C[C@H]1CN2CC[C@H]1C[C@H]2[C@H](O)c1ccnc2ccc(OC)cc12` the Potency [1] was “inactive”, the Potency [2] was “inactive” and the outcome [3] was “inactive”. For the same compound, the outcome [4] was “inactive”, the outcome [5] was “inactive” and the outcome [6] was “inactive”.

With `C[C@H]1O[C@@H](O[C@H]2CC[C@@]3(C)[C@H](CC[C@@H]4[C@@H]3C[C@@H](O)[C@]3(C)[C@@H](C5=CC(=O)OC5)CC[C@]43O)C2)C[C@H](O)[C@@H]1O[C@H]1C[C@H](O)[C@H](O[C@H]2C[C@H](O)[C@H](O[C@@H]3O[C@H](CO)[C@@H](O)[C@H](O)[C@H]3O)[C@@H](C)O2)[C@@H](C)O1` the Potency [1] was “inactive” and the Potency [2] was “inactive”.

For `O=C(CCCN1CC=C(n2c(=O)[nH]c3ccccc32)CC1)c1ccc(F)cc1`, the Potency [1] was “inactive”, the Potency [2] was “inactive” and the outcome [3] was “inactive”. For the same compound, the outcome [4] was “inactive”, the outcome [5] was “inactive” and the outcome [6] was “inactive”.

In the case of `C=C1c2cccc(O)c2C(O)=C2C(=O)[C@]3(O)C(O)=C(C(N)=O)C(=O)[C@@H](N(C)C)[C@@H]3[C@@H](O)[C@H]12`, the Potency [2] is reported as 11.2 µM (active).

In the case of `CCOC(=O)c1c(N)sc2c1CCN(Cc1ccccc1)C2`, the Potency [2] is reported as “inactive”.

For `CC(=O)OCC1=C(C(=O)O)N2C(=O)[C@@H](NC(=O)CSc3ccncc3)[C@H]2SC1`, the Potency [2] was “inactive”.

For `C[N+]1(C)CCC(=C(c2ccccc2)c2ccccc2)CC1`, the Potency [1] was “inactive” and the Potency [2] was “inactive”.
